Values joined by “and” are separate entries in the source; they are usually repeats but may differ in a detail not shown here. Equal values may be shown once. Among all 5,500 compounds or so, about 2,000 (36%) were called active. About 18% were inconclusive and are not listed. Rule as the data show it: active = normalized growth mostly below about 0.91 (no sharp cut-off); inconclusive = no clear call, values can overlap the other calls; inactive = mostly above about 0.92. Some of the results follow.
Test: chemical genetic growth profiling, strain panel (AID 1159580);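 also: tested at 20 µM; growth read once vehicle control cultures reached saturation at 30 °C; 1 = growth at the plate median or of vehicle wells; lower values mean less growth of the strain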
Settings: S. cerevisiae deletion strains, growth OD

Measured: normalized growth

CS(=O)(=O)c1ccc(C2=C(c3ccccc3)C(=O)OC2)cc1
inactive: locus YAL013W, strain DEP1, stronger effect = lower value 0.996 | locus YAL021C, strain ccr4, stronger effect = lower value 0.955 | locus YAL026C, strain drs2, stronger effect = lower value 0.985 | locus YAL030W, strain snc1, stronger effect = lower value 0.971 | locus YBL061C, strain skt5, stronger effect = lower value 0.972 | locus YBR009C, strain hhf1, stronger effect = lower value 0.959 | locus YBR021W, strain FUR4, stronger effect = lower value 0.986 | locus YBR023C, strain chs3, stronger effect = lower value 0.979 | locus YBR171W, strain sec66, stronger effect = lower value 0.983 | locus YBR229C, strain ROT2, stronger effect = lower value 1 | locus YBR231C, strain swc5, stronger effect = lower value 1 | locus YBR279W, strain paf1, stronger effect = lower value 0.987 | locus YCL011C, strain gbp2, stronger effect = lower value 0.975 | locus YCL016C, strain dcc1, stronger effect = lower value 0.98 | locus YCL029C, strain bik1, stronger effect = lower value 0.994 | locus YCL061C, strain MRC1, stronger effect = lower value 0.986 | locus YCL069W, strain vba3, stronger effect = lower value 0.976 | locus YCR088W, strain abp1, stronger effect = lower value 0.985 | locus YDL005C, strain med2, stronger effect = lower value 0.983 | locus YDL035C, strain GPR1, stronger effect = lower value 0.973 | locus YDL040C, strain nat1, stronger effect = lower value 0.984 | locus YDL074C, strain BRE1, stronger effect = lower value 0.929 | locus YDL101C, strain DUN1, stronger effect = lower value 0.99 | locus YDL134C, strain PPH21, stronger effect = lower value 1.01 | locus YDL185W, strain tfp1, stronger effect = lower value 0.963 | locus YDL192W, strain arf1, stronger effect = lower value 0.98 | locus YDR001C, strain nth1, stronger effect = lower value 0.985 | locus YDR069C, strain doa4, stronger effect = lower value 0.967 | locus YDR101C, strain arx1, stronger effect = lower value 0.995 | locus YDR137W, strain rgp1, stronger effect = lower value 1.02 | locus YDR150W, strain NUM1, stronger effect = lower value 0.991 | locus YDR159W, strain sac3, stronger effect = lower value 0.968 | locus YDR162C, strain NBP2, stronger effect = lower value 0.979 | locus YDR195W, strain ref2 0.963 | locus YDR297W, strain sur2, stronger effect = lower value 0.983 | locus YDR318W, strain mcm21, stronger effect = lower value 0.983 | locus YDR334W, strain swr1, stronger effect = lower value 0.968 | locus YDR335W, strain msn5, stronger effect = lower value 0.982 | locus YDR388W, stronger effect = lower value 0.991 | locus YDR392W, strain spt3, stronger effect = lower value 0.954 | locus YDR502C, strain sam2, stronger effect = lower value 0.983 | locus YEL003W, strain gim4, stronger effect = lower value 0.977 | locus YEL037C, strain rad23, stronger effect = lower value 0.992 | locus YEL061C, strain CIN8 (second series), stronger effect = lower value 0.97 | locus YEL061C, strain CIN8, stronger effect = lower value 0.984 | locus YER015W, strain faa2, stronger effect = lower value 0.98 | locus YER016W, strain bim1, stronger effect = lower value 0.985 | locus YER110C, stronger effect = lower value 0.988 | locus YER111C, strain swi4, stronger effect = lower value 0.978 | locus YER155C, strain BEM2 (second series), stronger effect = lower value 0.98 | locus YER155C, strain BEM2, stronger effect = lower value 1.04 | locus YER167W, strain BCK2, stronger effect = lower value 0.989 | locus YFR010W, strain ubp6, stronger effect = lower value 0.961 | locus YGL078C, strain dbp3, stronger effect = lower value 0.996 | locus YGL086W, strain mad1, stronger effect = lower value 0.983 | locus YGL167C, strain pmr1, stronger effect = lower value 0.971 | locus YGL173C, strain kem1, stronger effect = lower value 0.989 | locus YGL227W, strain vid30, stronger effect = lower value 0.969 | locus YGL240W, strain doc1, stronger effect = lower value 0.975 | locus YGL248W, strain PDE1, stronger effect = lower value 1 | locus YGL253W, strain hxk2, stronger effect = lower value 0.987 | locus YGR078C, strain PAC10, stronger effect = lower value 0.957 | locus YGR135W, strain pre9, stronger effect = lower value 0.979 | locus YGR229C, strain SMI1, stronger effect = lower value 0.971 | locus YGR252W, strain gcn5, stronger effect = lower value 0.967 | locus YHR013C, strain ard1, stronger effect = lower value 0.971 | locus YHR027C, strain rpn1, stronger effect = lower value 0.963 | locus YHR030C, strain SLT2, stronger effect = lower value 0.994 and 1.03 | locus YHR079C, strain IRE1 (second series), stronger effect = lower value 0.992 | locus YHR079C, strain IRE1, stronger effect = lower value 1.03 | locus YHR094C, strain hxt1, stronger effect = lower value 0.984 | locus YHR129C, strain ARP1, stronger effect = lower value 1 | locus YHR142W, strain chs7, stronger effect = lower value 0.984 | locus YHR200W, strain rpn10, stronger effect = lower value 0.969 | locus YIL066C, strain RNR3, stronger effect = lower value 1.01 | locus YIL073C, strain SPO22, stronger effect = lower value 0.936 | locus YIL125W, strain kgd1, stronger effect = lower value 0.999 | locus YIR030C, strain dcg1, stronger effect = lower value 0.987 | locus YJL092W, strain hpr5, stronger effect = lower value 0.984 | locus YJL095W, strain BCK1 (second series), stronger effect = lower value 0.977 | locus YJL095W, strain BCK1, stronger effect = lower value 0.951 and 1.01 | locus YJL115W, strain asf1, stronger effect = lower value 0.962 | locus YJL129C, strain trk1, stronger effect = lower value 0.978 | locus YJL134W, strain LCB3, stronger effect = lower value 0.998 | locus YJL154C, strain vps35, stronger effect = lower value 0.991 | locus YJL164C, strain tpk1, stronger effect = lower value 0.965 | locus YJL166W, strain qcr8, stronger effect = lower value 0.986 | locus YJL168C, strain set2, stronger effect = lower value 0.993 | locus YJL187C, strain SWE1 (second series), stronger effect = lower value 0.989 | locus YJL187C, strain SWE1, stronger effect = lower value 0.981 | locus YJR043C, strain POL32, stronger effect = lower value 0.955
